The values below come from paper PMC7862700, “An all-to-all approach to the identification of sequence-specific readers for epigenetic DNA modifications on cytosine”.

Common to all, as to test: DAPPL (digital affinity profiling via proximity ligation, sequencing); 10 mM Tris-HCl pH 7.5, 50 mM NaCl, 1 mM DTT, 4% glycerol, room temperature, 30 min; GST-TFs on glutathione beads, 16-mer random dsDNA library, 0.1% formaldehyde crosslink after washing; high values mean tight binding
One assay concerns the target T1, ELK1 (Homo sapiens, UniProt P19419 1-428).
T1 sequence: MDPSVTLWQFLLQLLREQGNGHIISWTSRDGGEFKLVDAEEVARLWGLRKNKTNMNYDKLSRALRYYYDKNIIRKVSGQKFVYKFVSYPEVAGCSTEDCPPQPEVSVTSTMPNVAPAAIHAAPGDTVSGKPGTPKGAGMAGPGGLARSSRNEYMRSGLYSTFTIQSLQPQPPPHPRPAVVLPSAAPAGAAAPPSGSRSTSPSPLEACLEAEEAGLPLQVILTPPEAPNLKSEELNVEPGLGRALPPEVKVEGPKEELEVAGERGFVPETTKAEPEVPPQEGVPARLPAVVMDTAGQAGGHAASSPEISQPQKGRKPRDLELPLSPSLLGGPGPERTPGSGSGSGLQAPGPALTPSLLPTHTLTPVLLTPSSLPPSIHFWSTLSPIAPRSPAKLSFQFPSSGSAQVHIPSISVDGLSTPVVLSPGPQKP
As to conditions: protein: recombinant; tags: N-terminal GST; dsDNA, one strand shown. A digest of the protocol: (§1)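 A tag-only sample was pooled with DNA-barcoded human transcription factors that had been expressed in yeast as GST fusions and captured on glutathione beads. The pools were incubated for 30 min at room temperature with 200 nmole of a random double-stranded 16-mer DNA library in Tris/NaCl/DTT/glycerol buffer, then washed, crosslinked with 0.1% formaldehyde, proximity-ligated (BsaI/T4 ligase, 1 h, 37 °C), PCR-amplified and sequenced on an Illumina NextSeq500. Binding signal is each hexamer's read frequency for a factor divided by its frequency for the tag-only sample.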

The next assay deals with T2, GABPA (Homo sapiens, UniProt Q06546 1-454).
T2 sequence: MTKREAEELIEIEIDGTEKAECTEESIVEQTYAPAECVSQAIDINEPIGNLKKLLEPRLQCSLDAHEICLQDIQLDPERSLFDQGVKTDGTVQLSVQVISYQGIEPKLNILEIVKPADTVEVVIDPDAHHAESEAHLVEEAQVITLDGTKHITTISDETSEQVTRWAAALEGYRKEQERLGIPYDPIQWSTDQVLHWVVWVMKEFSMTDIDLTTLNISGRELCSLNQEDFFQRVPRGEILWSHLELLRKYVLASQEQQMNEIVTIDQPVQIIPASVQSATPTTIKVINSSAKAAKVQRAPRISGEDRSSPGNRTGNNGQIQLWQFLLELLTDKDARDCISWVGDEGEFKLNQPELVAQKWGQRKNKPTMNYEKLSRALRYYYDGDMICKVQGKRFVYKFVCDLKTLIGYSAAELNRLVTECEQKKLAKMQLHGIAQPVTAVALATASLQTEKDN
The note with it: protein: recombinant; tags: N-terminal GST; dsDNA, one strand shown. The essentials:
as §1

The next assay addresses ELF1 (Homo sapiens, UniProt P32519 1-619). The note with it: protein: recombinant; tags: N-terminal GST; dsDNA, one strand shown. A digest of the protocol: as §1
A further assay has as its target SPI1 (Homo sapiens, UniProt P17947 1-270). As to conditions: protein: recombinant; tags: N-terminal GST; dsDNA, one strand shown. A digest of the protocol:
as §1

In a further assay the target is HSF1 (Homo sapiens, UniProt Q00613 1-529). The note with it: protein: recombinant; tags: N-terminal GST; chain copies: 3; dsDNA, one strand shown. A digest of the protocol: as §1
Another assay deals with ELF4 (Homo sapiens, UniProt Q99607 1-663). As to conditions: protein: recombinant; tags: N-terminal GST; dsDNA, one strand shown. A digest of the protocol:
as §1

For a further assay, the target named is T3, ELK4 (Homo sapiens, UniProt P28324-2 1-405).
T3 sequence: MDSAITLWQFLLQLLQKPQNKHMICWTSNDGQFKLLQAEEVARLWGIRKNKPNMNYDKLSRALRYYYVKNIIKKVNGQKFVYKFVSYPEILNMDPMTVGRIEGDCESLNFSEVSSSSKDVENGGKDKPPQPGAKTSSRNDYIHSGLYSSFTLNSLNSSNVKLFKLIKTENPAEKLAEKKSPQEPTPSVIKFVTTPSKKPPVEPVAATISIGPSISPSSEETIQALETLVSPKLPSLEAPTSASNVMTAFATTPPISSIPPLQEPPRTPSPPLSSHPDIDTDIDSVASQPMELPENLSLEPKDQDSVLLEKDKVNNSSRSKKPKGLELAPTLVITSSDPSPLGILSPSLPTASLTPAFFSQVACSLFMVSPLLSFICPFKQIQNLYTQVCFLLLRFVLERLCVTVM
The note with it: protein: recombinant; tags: N-terminal GST; dsDNA, one strand shown. The essentials: as §1

A further assay deals with T4, ETV2 (Homo sapiens, UniProt O00321 1-342).
T4 sequence: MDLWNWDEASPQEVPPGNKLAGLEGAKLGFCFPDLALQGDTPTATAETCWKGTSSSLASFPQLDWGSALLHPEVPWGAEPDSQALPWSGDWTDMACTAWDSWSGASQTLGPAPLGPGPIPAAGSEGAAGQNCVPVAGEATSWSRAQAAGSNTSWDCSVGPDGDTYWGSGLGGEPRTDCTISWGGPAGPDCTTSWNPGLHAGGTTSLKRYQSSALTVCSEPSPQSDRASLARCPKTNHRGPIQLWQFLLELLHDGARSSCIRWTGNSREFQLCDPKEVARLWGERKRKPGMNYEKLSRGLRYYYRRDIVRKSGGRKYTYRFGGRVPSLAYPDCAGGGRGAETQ
As to conditions: protein: recombinant; tags: N-terminal GST; dsDNA, one strand shown. A digest of the protocol:
as §1

The next assay has as its target T5, ELF3 (Homo sapiens, UniProt P78545 1-371).
T5 sequence: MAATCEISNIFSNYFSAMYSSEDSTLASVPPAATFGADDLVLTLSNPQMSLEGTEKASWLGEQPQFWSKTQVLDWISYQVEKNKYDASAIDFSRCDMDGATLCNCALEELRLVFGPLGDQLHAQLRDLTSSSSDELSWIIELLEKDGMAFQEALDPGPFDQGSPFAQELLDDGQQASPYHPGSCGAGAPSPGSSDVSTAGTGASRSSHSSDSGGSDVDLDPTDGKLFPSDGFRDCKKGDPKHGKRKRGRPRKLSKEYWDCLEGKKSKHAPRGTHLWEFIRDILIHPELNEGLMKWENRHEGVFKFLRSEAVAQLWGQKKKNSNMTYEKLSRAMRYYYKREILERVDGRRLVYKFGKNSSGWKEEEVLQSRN
As to conditions: protein: recombinant; tags: N-terminal GST; dsDNA, one strand shown. The essentials:
as §1

Chain of HSF1 (Q00613 whole entry): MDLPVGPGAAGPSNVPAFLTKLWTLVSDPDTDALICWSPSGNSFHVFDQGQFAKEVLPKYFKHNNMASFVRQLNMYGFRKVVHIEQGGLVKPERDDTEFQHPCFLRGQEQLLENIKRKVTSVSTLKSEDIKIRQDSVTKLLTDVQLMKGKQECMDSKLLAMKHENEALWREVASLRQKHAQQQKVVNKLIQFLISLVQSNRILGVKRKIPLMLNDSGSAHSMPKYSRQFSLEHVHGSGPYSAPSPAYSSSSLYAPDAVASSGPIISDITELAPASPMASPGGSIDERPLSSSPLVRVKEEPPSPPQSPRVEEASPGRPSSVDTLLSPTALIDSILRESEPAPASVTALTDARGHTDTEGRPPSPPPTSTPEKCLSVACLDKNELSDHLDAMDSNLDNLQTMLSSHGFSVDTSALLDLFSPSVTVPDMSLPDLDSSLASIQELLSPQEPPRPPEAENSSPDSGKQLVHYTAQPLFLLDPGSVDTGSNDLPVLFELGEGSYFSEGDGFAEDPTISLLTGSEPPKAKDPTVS
Chain of ELF1 (P32519 whole entry): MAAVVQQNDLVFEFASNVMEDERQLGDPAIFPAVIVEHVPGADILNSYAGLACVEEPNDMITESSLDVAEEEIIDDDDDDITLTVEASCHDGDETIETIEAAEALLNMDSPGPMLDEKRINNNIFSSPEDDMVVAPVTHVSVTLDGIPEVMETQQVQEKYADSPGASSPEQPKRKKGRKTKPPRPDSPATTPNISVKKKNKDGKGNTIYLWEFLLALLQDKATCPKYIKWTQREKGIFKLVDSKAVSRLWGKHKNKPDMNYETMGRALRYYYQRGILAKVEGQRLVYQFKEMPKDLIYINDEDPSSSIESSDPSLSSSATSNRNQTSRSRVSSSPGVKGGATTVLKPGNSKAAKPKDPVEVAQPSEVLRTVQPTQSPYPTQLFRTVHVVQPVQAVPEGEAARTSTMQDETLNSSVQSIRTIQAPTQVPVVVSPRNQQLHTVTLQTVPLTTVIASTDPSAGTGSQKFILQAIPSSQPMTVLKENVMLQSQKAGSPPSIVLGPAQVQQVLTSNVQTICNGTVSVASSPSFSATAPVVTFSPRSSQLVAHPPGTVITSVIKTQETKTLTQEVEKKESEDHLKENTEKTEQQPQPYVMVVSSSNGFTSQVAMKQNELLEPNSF
Chain of ELF4 (Q99607 whole entry): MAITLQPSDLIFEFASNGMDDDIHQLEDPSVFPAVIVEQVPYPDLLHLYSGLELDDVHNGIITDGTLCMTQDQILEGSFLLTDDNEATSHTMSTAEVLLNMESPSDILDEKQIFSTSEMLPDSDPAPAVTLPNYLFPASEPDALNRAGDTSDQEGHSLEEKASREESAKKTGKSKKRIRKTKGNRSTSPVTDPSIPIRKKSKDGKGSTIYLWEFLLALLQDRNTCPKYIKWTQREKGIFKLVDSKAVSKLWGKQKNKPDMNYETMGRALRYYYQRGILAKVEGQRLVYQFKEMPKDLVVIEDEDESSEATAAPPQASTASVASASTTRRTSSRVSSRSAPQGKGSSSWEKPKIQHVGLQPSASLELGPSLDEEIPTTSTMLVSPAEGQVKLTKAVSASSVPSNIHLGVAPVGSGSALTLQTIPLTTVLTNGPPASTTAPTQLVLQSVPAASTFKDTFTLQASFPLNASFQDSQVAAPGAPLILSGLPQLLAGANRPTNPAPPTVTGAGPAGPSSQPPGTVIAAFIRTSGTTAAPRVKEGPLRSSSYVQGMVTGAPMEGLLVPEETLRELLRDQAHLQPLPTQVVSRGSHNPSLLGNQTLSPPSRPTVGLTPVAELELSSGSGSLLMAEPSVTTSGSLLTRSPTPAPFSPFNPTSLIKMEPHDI

With AGAATA, the binding signal with ELK1 was 1.04 fold enrichment (6-mer frequency, TF over GST control); with GABPA, 1 fold enrichment (6-mer frequency, TF over GST control); in the assay with ELF1 it was 1.01 fold enrichment (6-mer frequency, TF over GST control); in the assay with SPI1, 1 fold enrichment (6-mer frequency, TF over GST control); with HSF1, 2.32 fold enrichment (6-mer frequency, TF over GST control); with ELF4, 1.06 fold enrichment (6-mer frequency, TF over GST control). The binding signal with ELK4 was 1.02 fold enrichment (6-mer frequency, TF over GST control); with ETV2, 1.07 fold enrichment (6-mer frequency, TF over GST control); in the assay with ELF3, 1.04 fold enrichment (6-mer frequency, TF over GST control).
